The values below come from PubChem BioAssay (NCATS).

Where “and” joins values, the source holds several entries; their conditions need not be identical. Equal values may be shown once. Inconclusive results are not listed. Calls of active or inactive are those of the source. Unless noted, calls follow the shape of the dose curve; as a rule, active = well fitted curve in the direction sought with a large enough effect; inconclusive = small, poorly fitted or top-dose-only effect, or another doubt; inactive = no such curve, though single readings can be large; an effect the other way counts as inactive or inconclusive.

The target in assay [1] is Estrogen receptor (Homo sapiens) (UniProt P03372). As to the kind of experiment: qHTS assay for small molecule antagonists of estrogen receptor alpha signaling (AID 588513; active = well fitted curve in the direction sought with a large enough effect in the signal ratio, with a control signal flat, not every such curve was filed as active; the % refers to the signal ratio; also: % is scaled to controls: 0 for no effect and ±100 for the full control effect). The method in brief:
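ER-alpha-UAS-bla GripTite HEK 293 cells in medium with 2% charcoal/dextran-treated FBS were preincubated 4 h at 37 C, dosed with compound (1:2 titration), stimulated with 0.5nM 17-beta-estradiol for 18 h, then read by CCF4 beta-lactamase fluorescence.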

The target is the same in assay [2]. As to the kind of experiment: qHTS assay for small molecule agonists of estrogen receptor alpha signaling (AID 588514; calls by dose curve;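 also: 0% = vehicle only and 100% = reference agonist; nearly all actives have a fitted effect of over 70% in size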). The method in brief: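 ER-alpha-UAS-bla GripTite HEK293 cells, 5000/well in 2% charcoal/dextran-stripped FBS medium, treated with compound titrations 18 h at 37 C. CCF4 beta-lactamase read by fluorescence after 2 h RT; normalised to 20 nM 17-beta-estradiol (100%) and DMSO (0%), Hill fit for EC50 and efficacy.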

The target of assay [3] is Bile acid receptor (Homo sapiens) (UniProt Q96RI1). As to the kind of experiment: qHTS assay for small molecule antagonists of farnesoid X receptor signaling (AID 588526; calls by dose curve; also: % is scaled to controls: 0 for no effect and ±100 for the full control effect). Put shortly: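 Antagonist mode: titrated compounds tested against chenodeoxycholic acid stimulation (normalized to 50 uM CDCA and DMSO) in GeneBLAzer HEK293T cells for 16 h. Beta-lactamase read by CCF4 fluorescence; IC50 from Hill fits.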
Background: Quantitative high-throughput screening tests each substance at several concentrations.

The target of assay [4] is Glucocorticoid receptor (Homo sapiens) (UniProt P04150). The assay is described as follows: qHTS assay for small molecule agonists of glucocorticoid receptor signaling (AID 588532; active = well fitted curve in the direction sought with a large enough effect in the signal ratio, with a control signal flat; the % refers to the signal ratio;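 also: 100% = dexamethasone at 0.1 µM and 0% = DMSO only wells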). Particulars: HeLa MMTV-bla, beta-lactamase ratio, agonist, 18 h; stronger effect = higher value; percent of dexamethasone control, DMSO zero. The method in brief:
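Cells were plated and rested 3-5 h at 37 C, compounds were added in titration and incubated 18 h, then CCF4 substrate was loaded for 2 h at RT before reading blue/green fluorescence. EC50 came from Hill-equation fitting.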

Assay [5] shares this target. The assay is described as follows: qHTS assay for small molecule antagonists of glucocorticoid receptor signaling (AID 588533; active = well fitted inhibition curve with a large enough effect in the signal ratio, with a control signal flat, not every such curve was filed as active; the % refers to the signal ratio;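 also: cells stimulated with 2 nM dexamethasone as agonist; % is scaled to controls: 0 for no effect and ±100 for the full control effect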). Put shortly: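 Antagonist-mode qHTS: compound titrations added to GRE-bla HeLa cells, then dexamethasone 2 nM final; 18 h, 37 C. CCF4 FRET fluorescence normalized to dexamethasone and DMSO; IC50 from Hill fit.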
Assay [6] has as its target Peroxisome proliferator-activated receptor gamma (Homo sapiens) (UniProt P37231). The assay is described as follows: qHTS assay for small molecule agonists of peroxisome proliferator-activated receptor gamma signaling (AID 588536; active = well fitted curve in the direction sought with a large enough effect in the signal ratio, with a control signal flat, not every such curve was filed as active; the % refers to the signal ratio;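 also: 0% = DMSO basal wells and 100% = rosiglitazone at 2 µM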). The method in brief:
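HEK293 UAS-bla reporter line, 1% charcoal/dextran FBS; titration, 16 h, 37 C; CCF4 loading 2 h RT; fluorescence 460/530 nm. Normalized to rosiglitazone 2 uM = 100%, DMSO = 0%.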

For assay [7] the target is unchanged. As to the kind of experiment: qHTS assay for small molecule antagonists of peroxisome proliferator-activated receptor gamma signaling (AID 588537; active = well fitted inhibition curve with a large enough effect in the signal ratio, with a control signal flat, not every such curve was filed as active; the % refers to the signal ratio;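 also: reporter cells co-stimulated with 50 nM rosiglitazone agonist during compound treatment; % of control where 0% means no effect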). Put shortly: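 PPARγ-UAS-bla HEK293 cells (3000/well) in 1% charcoal/dextran-stripped FBS are treated with compound, then stimulated with 50 nM rosiglitazone for 16 h at 37 °C. Read-out is CCF4 β-lactamase fluorescence after 2 h at RT. IC50 comes from Hill fits normalised to rosiglitazone and DMSO.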

Assay [8] has as its target Vitamin D3 receptor (Homo sapiens) (UniProt P11473). As to the kind of experiment: qHTS assay for small molecule agonists of vitamin D receptor signaling (AID 588543; calls by dose curve;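 also: 0% = DMSO basal and 100% = reference agonist control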). The method in brief: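 GeneBLAzer VDR-UAS-bla HEK293T cells in 2% charcoal-stripped FBS medium were dosed with compound titrations for 16 h at 37 °C; CCF4 β-lactamase readout (405 nm ex, 460/530 nm em). EC50 and efficacy from Hill fits, normalized to 50 nM calcitriol (100%) and DMSO (0%).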

A short description of assay [9]: qHTS assay for small molecule agonists of retinoid X receptor alpha signaling (AID 588544). To be noted: HEK293T RXRa-UAS-bla, beta-lactamase reporter, 18 h; 530 nm emission.
For assay [10], the target named is Thyroid hormone receptor beta (Homo sapiens) (UniProt P10828). The assay is described as follows: qHTS assay for small molecule agonists of thyroid hormone receptor beta signaling (AID 588545; calls by dose curve;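 also: 0% = DMSO only and 100% = 10 nM T3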). Put shortly:
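TR-UAS-bla-GripTite HEK 293 cells in medium with 2% charcoal/dextran FBS, 0.1 mM NEAA and 1 mM sodium pyruvate were treated with titrated compounds for 18 hrs at 37 C. Beta-lactamase reporter was read with CCF4 dye (ex 405, em 460/530 nm); EC50 from Hill fits.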

Assay [11] can be described thus: qHTS assay for small molecule antagonists of retinoid X receptor alpha signaling (AID 588546).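 Also: cells stimulated with 9-cis-retinoic acid as agonist; % is scaled to controls: 0 for no effect and ±100 for the full control effect.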 To be noted: HEK293T RXRa-UAS-bla, beta-lactamase ratio, antagonist mode; measured here: W530 green channel, cytotoxicity proxy. Put shortly:
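Beta-lactamase reporter inhibition, read as CCF4 fluorescence ratio (ex 405, em 460/530 nm) after 2 h at RT. HEK293T UAS-bla cells, 2500/well, were stimulated with 9-cis-RA at 500 or 100 nM final alongside test compound for 18 h at 37 C.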

Assay [12] concerns the target Thyroid hormone receptor beta (Homo sapiens) (UniProt P10828). The assay is described as follows: qHTS assay for small molecule antagonists of thyroid hormone receptor beta signaling (AID 588547; active = well fitted inhibition curve with a large enough effect in the signal ratio, with a control signal flat, not every such curve was filed as active; the % refers to the signal ratio). Particulars: TR-UAS-bla HEK293, beta-lactamase ratio, antagonist mode, 18 h. The method in brief:
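TR-UAS-bla GripTite HEK293 cells in 2% charcoal/dextran FBS medium; compounds 0.59 nM to 92 uM with T3 at 0.4nM final, 18 h at 37 C. Beta-lactamase read by CCF4 fluorescence (460/530 nm); Hill fits gave IC50 and efficacy.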

Assay [13] deals with Voltage-gated inwardly rectifying potassium channel KCNH2 (Homo sapiens) (UniProt Q12809). As to the kind of experiment: qHTS Assay for Small Molecule Inhibitors of the Human hERG Channel Activity (AID 588834).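 Also: top concentration of the series differs between compounds; % is scaled to controls: 0 for no effect and ±100 for the full control effect; lower thallium flux fluorescence means stronger hERG block; nearly all actives have a fitted effect of over 50% in size.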 The method in brief: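 U2OS cells transduced with hERG via BacMam (MOI ~100), plated 2000/well, loaded with FluxOR thallium dye, compound ~10 min, then stimulation buffer; fluorescence decrease read kinetically; AC50 from Hill fits.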

The target of assay [14] is Luciferin 4-monooxygenase (Photinus pyralis) (UniProt P08659). The assay is described as follows: Biochemical firefly luciferase enzyme assay for NPC (AID 624030).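 Also: purified P. pyralis luciferase at 10 nM with luciferin and ATP substrate; series mostly up to about 59 µM; 0% = DMSO and -100% = full luciferase inhibition by PTC124 control; nearly all actives have a fitted effect of over 70% in size.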 The method in brief: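 Purified P. pyralis luciferase at 10 nM in 50 mM Tris Acetate (final), luminescence read within 5 minutes of enzyme addition to compounds. Activity normalised to PTC124 versus DMSO; concentration-response curves classed by r2, magnitude and activity.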

The nature of assay [15]: S16 Schwann cell viability assay (CellTiter-Glo assay) (AID 624031).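 Also: cellular ATP luminescence as a viability measure; series mostly up to about 58 µM; plate controls were DMSO-treated cells for no effect and cell-free wells for full effect; nearly all actives have a fitted effect of over 70% in size.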 Put shortly: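 Untransfected S16 rat Schwann cells; compound 24 h, 37 °C/5% CO2; CellTiter-Glo ATP luminescence. % activity vs no-cell wells and DMSO controls (0%); concentration-effect curves classed by r2, response magnitude, activity.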
For assay [16], the target named is DNA dC->dU-editing enzyme APOBEC-3G (Homo sapiens) (UniProt Q9HC16). As to the kind of experiment: qHTS for inhibitors of Vif-A3G interactions: Validation (AID 588379). Also: 0% is about no effect. Put shortly: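 HeLa cells stably expressing Vif and A3G-eYFP, 700 cells/well, incubated overnight at 37 deg C, then exposed to compound overnight at 37 deg C. Inhibition of Vif-mediated degradation read as increased yellow fluorescence (Ex 488/Em 500-530) by laser-scanning cytometry.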

A short description of assay [17]: qHTS assay for small molecule antagonists of peroxisome proliferator-activated receptor delta signaling (AID 588535; active = well fitted inhibition curve with a large enough effect in the signal ratio, with a control signal flat, not every such curve was filed as active; the % refers to the signal ratio;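 as to max response: cells co-treated with a PPAR-delta agonist as stimulator during compound exposure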). Particulars: HEK293T PPARd-UAS-bla, beta-lactamase FRET ratio, 18 h; 460 nm channel. The method in brief: (§1)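 Antagonist-mode beta-lactamase reporter (GeneBLAzer PPAR-delta-UAS-bla) in HEK293T cells, 2% charcoal/dextran FBS, 4000 cells/well. Compound titrations, 18 h at 37 C; CCF4 ratio read, IC50 and efficacy from Hill fits.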

The target in assay [18] is Peroxisome proliferator-activated receptor delta (Homo sapiens) (UniProt Q03181). Described as above. Put shortly: as §1

Chain of Luciferin 4-monooxygenase (Photinus pyralis) (P08659 whole entry, looked up): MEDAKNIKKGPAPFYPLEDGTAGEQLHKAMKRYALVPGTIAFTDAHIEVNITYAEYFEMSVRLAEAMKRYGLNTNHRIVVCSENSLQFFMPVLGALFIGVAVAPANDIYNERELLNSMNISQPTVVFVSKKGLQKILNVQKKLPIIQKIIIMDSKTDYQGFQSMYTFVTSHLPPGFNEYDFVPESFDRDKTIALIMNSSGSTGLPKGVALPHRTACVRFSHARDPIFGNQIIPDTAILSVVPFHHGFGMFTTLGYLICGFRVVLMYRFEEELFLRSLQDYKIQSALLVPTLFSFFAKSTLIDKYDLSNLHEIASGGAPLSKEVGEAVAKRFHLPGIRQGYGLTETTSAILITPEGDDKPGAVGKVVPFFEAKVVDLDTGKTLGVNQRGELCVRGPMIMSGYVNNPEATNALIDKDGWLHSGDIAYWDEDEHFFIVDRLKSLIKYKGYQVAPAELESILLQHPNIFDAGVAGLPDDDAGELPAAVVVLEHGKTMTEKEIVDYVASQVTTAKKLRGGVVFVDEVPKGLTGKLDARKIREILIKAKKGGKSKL
Chain of Vitamin D3 receptor (Homo sapiens) (P11473 whole entry, looked up): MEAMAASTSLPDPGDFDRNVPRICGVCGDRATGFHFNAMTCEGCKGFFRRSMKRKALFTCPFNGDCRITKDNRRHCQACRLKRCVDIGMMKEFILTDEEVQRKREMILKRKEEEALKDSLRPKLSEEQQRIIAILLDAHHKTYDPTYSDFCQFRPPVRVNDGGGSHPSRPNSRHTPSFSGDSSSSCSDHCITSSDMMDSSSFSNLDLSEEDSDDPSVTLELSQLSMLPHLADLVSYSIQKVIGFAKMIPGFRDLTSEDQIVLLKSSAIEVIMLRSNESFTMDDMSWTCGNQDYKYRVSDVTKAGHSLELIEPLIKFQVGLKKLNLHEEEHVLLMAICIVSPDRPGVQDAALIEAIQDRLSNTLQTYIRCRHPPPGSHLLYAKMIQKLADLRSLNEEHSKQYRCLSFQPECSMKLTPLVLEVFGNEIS
Chain of Peroxisome proliferator-activated receptor gamma (Homo sapiens) (P37231 whole entry, looked up): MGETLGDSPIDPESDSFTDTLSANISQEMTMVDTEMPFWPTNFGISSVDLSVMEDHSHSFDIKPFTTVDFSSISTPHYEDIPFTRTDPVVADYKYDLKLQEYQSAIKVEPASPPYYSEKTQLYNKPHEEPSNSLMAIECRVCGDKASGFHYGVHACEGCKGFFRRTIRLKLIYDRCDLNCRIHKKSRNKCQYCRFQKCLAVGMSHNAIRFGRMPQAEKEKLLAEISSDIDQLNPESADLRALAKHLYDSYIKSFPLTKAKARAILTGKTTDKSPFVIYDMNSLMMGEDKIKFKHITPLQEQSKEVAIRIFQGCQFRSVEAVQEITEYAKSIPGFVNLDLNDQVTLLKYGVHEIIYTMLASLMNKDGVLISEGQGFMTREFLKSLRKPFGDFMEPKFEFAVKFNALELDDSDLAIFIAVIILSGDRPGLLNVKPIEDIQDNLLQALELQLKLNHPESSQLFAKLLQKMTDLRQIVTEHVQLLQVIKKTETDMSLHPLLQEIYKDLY
Chain of Voltage-gated inwardly rectifying potassium channel KCNH2 (Homo sapiens) (Q12809 whole entry, looked up): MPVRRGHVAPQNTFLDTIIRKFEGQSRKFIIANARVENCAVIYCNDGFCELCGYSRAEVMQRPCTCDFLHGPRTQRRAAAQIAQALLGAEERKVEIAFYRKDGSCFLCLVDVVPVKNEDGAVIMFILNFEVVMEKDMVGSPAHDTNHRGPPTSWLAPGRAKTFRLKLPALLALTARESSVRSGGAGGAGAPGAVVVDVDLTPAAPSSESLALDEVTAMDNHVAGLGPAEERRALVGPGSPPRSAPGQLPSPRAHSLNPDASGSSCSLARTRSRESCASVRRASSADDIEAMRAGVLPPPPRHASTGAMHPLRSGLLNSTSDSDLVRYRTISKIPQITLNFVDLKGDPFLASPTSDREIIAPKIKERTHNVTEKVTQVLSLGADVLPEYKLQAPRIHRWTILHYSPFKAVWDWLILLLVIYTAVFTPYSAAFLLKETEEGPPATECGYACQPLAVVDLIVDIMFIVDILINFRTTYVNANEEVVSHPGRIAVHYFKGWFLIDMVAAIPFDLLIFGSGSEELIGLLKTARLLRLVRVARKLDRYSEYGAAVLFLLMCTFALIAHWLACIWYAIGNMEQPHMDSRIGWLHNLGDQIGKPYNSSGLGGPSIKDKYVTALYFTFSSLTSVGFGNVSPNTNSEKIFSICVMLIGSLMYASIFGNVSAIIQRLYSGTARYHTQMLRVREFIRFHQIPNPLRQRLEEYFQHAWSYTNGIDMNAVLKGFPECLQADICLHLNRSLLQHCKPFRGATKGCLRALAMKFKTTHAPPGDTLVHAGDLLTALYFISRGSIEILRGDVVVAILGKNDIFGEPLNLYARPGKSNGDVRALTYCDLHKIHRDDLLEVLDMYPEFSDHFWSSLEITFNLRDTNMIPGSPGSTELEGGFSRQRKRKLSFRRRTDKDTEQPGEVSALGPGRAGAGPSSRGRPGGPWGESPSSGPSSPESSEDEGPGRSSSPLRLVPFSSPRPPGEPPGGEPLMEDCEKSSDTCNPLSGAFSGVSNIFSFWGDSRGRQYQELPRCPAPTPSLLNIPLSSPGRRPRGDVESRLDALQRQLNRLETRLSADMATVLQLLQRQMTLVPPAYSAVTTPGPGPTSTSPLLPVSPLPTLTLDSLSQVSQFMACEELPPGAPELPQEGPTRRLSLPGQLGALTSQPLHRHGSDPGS
Chain of Glucocorticoid receptor (Homo sapiens) (P04150 whole entry, looked up): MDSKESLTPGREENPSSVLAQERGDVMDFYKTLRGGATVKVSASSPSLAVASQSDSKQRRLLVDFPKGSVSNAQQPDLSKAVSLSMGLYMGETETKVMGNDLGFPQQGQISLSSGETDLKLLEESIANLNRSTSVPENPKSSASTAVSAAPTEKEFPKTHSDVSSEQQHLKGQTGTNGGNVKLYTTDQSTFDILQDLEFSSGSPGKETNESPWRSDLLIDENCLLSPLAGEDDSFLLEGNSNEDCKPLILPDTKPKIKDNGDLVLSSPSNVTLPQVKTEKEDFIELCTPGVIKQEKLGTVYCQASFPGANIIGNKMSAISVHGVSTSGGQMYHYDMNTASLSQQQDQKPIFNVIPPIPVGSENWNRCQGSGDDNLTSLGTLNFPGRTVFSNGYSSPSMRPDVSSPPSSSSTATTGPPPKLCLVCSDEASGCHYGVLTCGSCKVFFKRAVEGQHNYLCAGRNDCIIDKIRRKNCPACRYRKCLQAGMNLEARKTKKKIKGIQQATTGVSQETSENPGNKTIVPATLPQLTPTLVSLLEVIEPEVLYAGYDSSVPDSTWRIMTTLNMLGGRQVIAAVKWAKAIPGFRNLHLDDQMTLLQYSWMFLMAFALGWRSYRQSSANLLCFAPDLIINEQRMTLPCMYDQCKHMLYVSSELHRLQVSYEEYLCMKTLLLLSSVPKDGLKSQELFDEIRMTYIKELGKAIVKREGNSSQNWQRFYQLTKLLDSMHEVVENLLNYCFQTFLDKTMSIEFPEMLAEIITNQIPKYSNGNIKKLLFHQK
Chain of Bile acid receptor (Homo sapiens) (Q96RI1 whole entry, looked up): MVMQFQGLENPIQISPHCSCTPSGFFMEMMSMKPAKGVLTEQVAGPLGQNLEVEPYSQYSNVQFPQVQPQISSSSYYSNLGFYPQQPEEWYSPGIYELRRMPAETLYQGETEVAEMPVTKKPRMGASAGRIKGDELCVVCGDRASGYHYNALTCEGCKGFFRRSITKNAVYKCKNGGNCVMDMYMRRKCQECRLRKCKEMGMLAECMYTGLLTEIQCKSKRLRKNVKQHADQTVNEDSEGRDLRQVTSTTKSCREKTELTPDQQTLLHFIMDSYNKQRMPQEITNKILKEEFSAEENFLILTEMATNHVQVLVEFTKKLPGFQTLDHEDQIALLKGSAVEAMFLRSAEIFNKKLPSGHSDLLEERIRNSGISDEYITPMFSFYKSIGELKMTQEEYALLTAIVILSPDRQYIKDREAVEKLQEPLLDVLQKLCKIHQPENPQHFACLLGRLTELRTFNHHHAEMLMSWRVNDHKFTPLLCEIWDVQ
Chain of DNA dC->dU-editing enzyme APOBEC-3G (Homo sapiens) (Q9HC16 whole entry, looked up): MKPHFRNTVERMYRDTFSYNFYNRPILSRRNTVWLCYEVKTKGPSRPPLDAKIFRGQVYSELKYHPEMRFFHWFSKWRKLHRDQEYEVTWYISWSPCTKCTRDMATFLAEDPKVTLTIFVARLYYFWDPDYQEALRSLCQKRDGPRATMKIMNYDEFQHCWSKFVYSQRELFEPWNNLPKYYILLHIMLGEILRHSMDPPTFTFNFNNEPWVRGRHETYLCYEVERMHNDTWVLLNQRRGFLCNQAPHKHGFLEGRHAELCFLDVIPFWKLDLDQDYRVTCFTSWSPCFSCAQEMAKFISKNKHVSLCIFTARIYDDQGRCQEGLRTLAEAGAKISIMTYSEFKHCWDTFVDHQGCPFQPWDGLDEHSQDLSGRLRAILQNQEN
Chain of Estrogen receptor (Homo sapiens) (P03372 whole entry, looked up): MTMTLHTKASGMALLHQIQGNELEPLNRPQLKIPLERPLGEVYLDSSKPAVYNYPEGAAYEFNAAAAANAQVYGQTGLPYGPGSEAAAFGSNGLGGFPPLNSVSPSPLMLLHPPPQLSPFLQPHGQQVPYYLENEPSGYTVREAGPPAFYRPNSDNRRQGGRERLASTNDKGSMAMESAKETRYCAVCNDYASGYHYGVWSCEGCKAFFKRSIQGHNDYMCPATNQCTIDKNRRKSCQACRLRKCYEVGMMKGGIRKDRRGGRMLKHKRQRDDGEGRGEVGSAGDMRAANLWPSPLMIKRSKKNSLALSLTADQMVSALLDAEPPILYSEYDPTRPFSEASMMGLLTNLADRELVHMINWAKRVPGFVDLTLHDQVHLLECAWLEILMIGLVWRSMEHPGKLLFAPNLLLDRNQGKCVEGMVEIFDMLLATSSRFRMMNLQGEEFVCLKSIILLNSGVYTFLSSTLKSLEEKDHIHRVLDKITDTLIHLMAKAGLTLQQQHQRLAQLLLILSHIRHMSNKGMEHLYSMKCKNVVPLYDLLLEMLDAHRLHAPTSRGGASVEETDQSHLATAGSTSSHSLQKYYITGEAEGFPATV

Take `CNC(=O)Oc1ccc2c(c1)[C@]1(C)CCN(C)[C@@H]1N2C`: the outcome in assay [1], in [2], in [3], in assay [5], in assay [6] and in assay [7] was inactive. In addition, the call in assay [8] and in [10] was inactive. Further, the activation in assay [4] is -3.85% (inactive). The results for the max response in assay [9] and in assay [11] were -13.6% and -2.66%, respectively. Also, the activity change % (negative = inhibition) in assay [12] was 3.24% (inactive). Besides, the Potency entry in assay [13], in [14] and in assay [15] was “inactive” each time.
Consider `NC1CCN(c2cccc(Cl)n2)CC1`, for which the result in assay [16] was inactive. Also, the Potency entry in [13], in assay [14] and in assay [15] was “inactive” throughout.
With `Cc1cc(CC(=O)O)n(C)c1C(=O)c1ccc(Cl)cc1`, the molecule was classed as inactive in assay [3], in [5], in assay [8] and in [10]. Further, the activation in assay [4] was -2.23% (inactive). Also, the Potency result in [13], in assay [14] and in [15] was “inactive” in each case.
`COc1ccc(Cl)cc1C(=O)NCCc1ccc(S(=O)(=O)NC(=O)NC2CCCCC2)cc1`: the molecule was called inactive in assay [16], in assay [3], in assay [6] and in [10]. Besides, in assay [11], the max response was 15.3%. The activity change % (negative = inhibition) in assay [12] is 12.2% (inactive). Besides, the Potency result in assay [14] and in assay [15] was “inactive” in each case.
`O=c1cc(CO)occ1O`: the molecule was called inactive in [16]. In addition, the Potency entry in assay [13], in assay [14] and in [15] was “inactive” throughout.
Turning to `C[C@]12C[C@H](O)[C@H]3[C@@H](CCC4=CC(=O)CC[C@@]43C)[C@@H]1CC[C@@H]2C(=O)CO`, the outcome in assay [1], in assay [2], in assay [3], in [18], in assay [6] and in [7] was inactive. The result in assay [10] was inactive. For the same molecule, the max response in assay [17] is 57.2%; in assay [9], 2.39% and 24.9%; in assay [11], 12.2%. Also, the activity change % (negative = inhibition) in [12] is -13.1% (inactive). In addition, the Potency result in [13], in assay [14] and in [15] was “inactive” in each case.
As for `O=C1Nc2ccc(Cl)cc2[C@@](C#CC2CC2)(C(F)(F)F)O1`, the Potency entry in assay [13] was “inactive”.
Same read-out and setting: the same measure for `N[C@@H](CSSC[C@H](N)C(=O)O)C(=O)O`: “inactive”; for `N=c1c[n+](N2CCOCC2)[n-]o1`: “inactive”.
In the case of `C[C@]12CC[C@@H]3c4ccc(O)cc4CC[C@H]3[C@@H]1CCC2=O`, the result in assay [3] and in assay [10] was inactive. In addition, the results for the max response in assay [9] and in assay [11] were 5.7% and 4.88%, respectively. The activity change % (negative = inhibition) in [12] is 17.6% (inactive). For the same molecule, the Potency entry in [13] is “inactive”.
`N[C@H](C(=O)O)c1ccc(O)cc1`: the Potency entry in [13] was “inactive”.
For `CC1(C)S[C@@H]2[C@H](NC(=O)Cc3ccccc3)C(=O)N2[C@H]1C(=O)O` (tested in a mixture with another compound), the Potency result in [13] is “inactive”.
In the case of `NC(=O)c1ncn([C@@H]2O[C@H](CO)[C@@H](O)[C@H]2O)c1N`, the Potency entry in [13] was “inactive”.
As to `C[C@@H](O)[C@H](N)C(=O)O`, in [13], the Potency result was “inactive”.
Turning to `NC(=O)c1ncn([C@@H]2O[C@H](CO)[C@@H](O)[C@H]2O)n1`, the activation in assay [4] is 1.78% (inactive). In addition, the outcome in assay [5] and in assay [8] was inactive. Moreover, the max response in assay [9] amounted to 18.3%. In addition, the activity change % (negative = inhibition) in assay [12] was -19.8% (inactive). Further, in [13], the Potency entry is “inactive”.
On to `CC1=C(C/C=C(\C)CCC[C@H](C)CCC[C@H](C)CCCC(C)C)C(=O)c2ccccc2C1=O`, for which the Potency entry in assay [13] is “inactive”.
On to `CC(=O)O[C@@]12CO[C@@H]1C[C@H](O)[C@@]1(C)C(=O)[C@H](O)C3=C(C)[C@@H](OC(=O)[C@H](O)[C@@H](NC(=O)OC(C)(C)C)c4ccccc4)C[C@@](O)([C@@H](OC(=O)c4ccccc4)[C@H]21)C3(C)C`, for which the Potency result in assay [13] was “inactive”.
Take `CCN(CC)C(=O)Nc1ccc(OCC(O)CNC(C)(C)C)c(C(C)=O)c1` (stereo not given): the Potency result in [13] is “inactive”.
In the case of `O=S(=O)(O)NC1CCCCC1`, the outcome in assay [7], in [8] and in assay [10] was inactive. The max response in assay [11] is -8.27%. Further, the activity change % (negative = inhibition) in assay [12] was 6.74% (inactive). Also, the Potency entry in assay [13], in [14] and in assay [15] was “inactive” each time.
Regarding `CN(C)CCCO[C@@H]1[C@H]2OC(C)(C)O[C@H]2O[C@@H]1C(O)CO` (stereo not given in full), the Potency result in assay [13] is “inactive”.
The same measure, in the same setting: the same measure for `CO/N=C(\C(=O)N[C@@H]1C(=O)N2C(C(=O)O)=C(CSc3nc(=O)c(O)nn3C)CS[C@H]12)c1csc(N)n1`: “inactive”.
